# Results reported in PubChem BioAssay AID2685 (National Center for Advancing Translational Sciences (NCATS), 2010).
# Among all 320,000 compounds or so, about 2,100 (0.66%) were called active. Roughly 53% stayed inconclusive and do not appear here. Calls come from the whole dose curve; as a rule, active = well fitted inhibition curve with a large enough effect in the signal ratio, with a control signal flat (not every such curve was filed as active); inconclusive = small, poorly fitted or top-dose-only effect, or effect the other way, or a change in a side signal; inactive = flat fitted curve, though single readings scatter; the % refers to the signal ratio. For the sample, actives were picked, then their nearest neighbours and some compounds at random.
# Test: qHTS Assay for Lipid Storage Modulators in Drosophila S3 Cells;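 for cell number change: cells counted by Cell Tracker Red CMTPX staining in the red channel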
# Details: BODIPY lipid droplet fluorescence, 18-24 h, cells fed with added oleic acid; cell number change: measured here: cell count max response; series mostly up to 46.1 µM
# In short: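 Drosophila S3 cells got compounds at several concentrations plus oleic acid (400 uM solution). Laser-scanning cytometry with 488 nm excitation read lipid droplets at 500-530 nm and cells at 575-640 nm. Percent activity was relative to 20 uM Triacsin C.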
# Potency is the fitted concentration of half-maximal effect.
Compound,Potency,cell number change [%]
Cc1ccc(/C=N/NC(=O)c2nnn(-c3nonc3N)c2C)o1,inactive,-13.6
O=C1NC(c2ccc(Cl)cc2)Nc2ccccc21 (centres undefined),inactive,-23.5
O=C(NCc1ccc(F)cc1)c1cc2c(s1)CS(=O)(=O)C2,inactive,-3.83
Cc1sc(-n2cccc2)c(C(=O)O)c1C,1.84 µM (active),-19.7
O=C(Nc1ccccn1)c1cc2ccccc2o1,inactive,-2.14
Oc1ccc(-c2nc(-c3ccc(O)c(O)c3)cs2)cc1,0.0116 µM (active),-11.8
COC(=O)C1=C(NC(=O)C2CCCCC2)CCS1,inactive,-10
Cc1ccc(NS(=O)(=O)c2cc(C(=O)O)ccc2Cl)cc1,2.31 µM (active),-3.53
COc1cccc(NS(=O)(=O)c2ccc3c(c2)CCN3C(C)=O)c1,1.64 µM (active),-8.33
O=C(O)c1cccc2c1C(=O)c1ccc(-c3ccc(F)cc3F)cc1S2(=O)=O,inactive,1.93
CCCCCn1cnnc1SCC(=O)c1ccc2c(c1)OCO2,inactive,-4.15
CCn1c(=S)[nH]c2cc(C(=O)OC)ccc2c1=O,inactive,11.1
O=[N+]([O-])c1ccc(N2CCCCC2)cc1,inactive,7.1
Cc1cc(C)c(C)c(S(=O)(=O)N2CCC(C(=O)N3CCCC3)CC2)c1C,inactive,0.752
COc1ccccc1C(CNC(=O)c1cc(C)nc2ccccc12)N(C)C (centres undefined),inactive,9.21
Cc1cc(-n2cnnn2)cc(C)c1S(=O)(=O)NCCOc1ccccc1,inactive,-19.8
COC(=O)NNC(=O)c1ccccc1C,25.9 µM (active),-4.05
COc1ccc(S(=O)(=O)N(C)CC(=O)N2CCCC2)cc1,inactive,-6.74
Cc1cc(C)c(S(=O)(=O)Nc2nnc(CC(C)C)s2)c(C)c1,inactive,-5.67
CN1CCN(c2nc3ccccn3c(=O)c2C=O)CC1,inactive,25
CC1CN2C(c3ccc(Cl)cc3)=CSC2=N1 (centres undefined),inactive,15.5
Cc1cc(S(=O)(=O)NCc2ccccc2)ccc1OCC(=O)NCc1ccncc1,inactive,13.5
COc1ccc(CCN(/C=C2\Sc3ccccc3C2=O)C(C)=O)cc1OC,inactive,23.5

Compound,Potency,cell number change [%]
COc1ccc(NC(=O)c2oc3ccccc3c2C)cn1,inactive,13.5
CN(C)S(=O)(=O)c1cccc(-c2nnc(SCC(=O)NCCCCCC(=O)O)n2-c2ccc(F)cc2)c1,inactive,5.6
COC(=O)c1ccc(-n2c(C)nc(=O)c(-c3ccccc3)c2C)cc1,inactive,0.97
O=C(C1=C(O)C(=O)N(CCc2ccccc2)C1c1cccs1)c1ccco1 (centres undefined),inactive,
CC(OC(=O)C1=Cc2ccccc2OC1)C(=O)NCc1ccco1 (centres undefined),inactive,
Cn1cc(CNC(=O)c2ccc(OC3CCN(Cc4ccccn4)CC3)cc2)cn1,inactive,
CCc1ccc(C(=O)COC(=O)CNC(=O)COc2ccccc2)cc1,inactive,-0.597
Oc1ccc(-c2csc(-c3cccnc3)n2)cc1O,inactive,-16.9
Cn1c(=O)n(C)c2cc(NC(=O)c3ccc(F)cc3)ccc21,inactive,-7.46
CC1CCN(S(=O)(=O)c2ccc(NC(=O)c3ccco3)cc2)CC1,16.4 µM (active),-3.17
Cc1n[nH]c(=S)n1-c1ccccc1,inactive,8.27
COC(=O)c1c(NC(=O)CCl)sc(C(=O)N2CCOCC2)c1C,0.651 µM (active),-18.1
Cc1cc(C)cc(C(=O)Oc2cc(C)[nH]c(=O)c2[N+](=O)[O-])c1,inactive,-7.31
COc1ccccc1NC(=S)NCc1ccc(F)cc1,11.6 µM (active),-1.4
CC(C)Cn1c(=O)c2sccc2n2c(CCCC(=O)NC3CCN(Cc4ccccc4)CC3)nnc12,inactive,6.76
O=C(Nc1ccc2oc(-c3cccnc3)nc2c1)c1ccco1,inactive,-3.59
CC1CC(C)CN(CCCNC(=O)c2ccc(N3CCCC3=O)cc2)C1 (centres undefined),inactive,-12.7
COc1ccc(N2CCN(c3nc4ccccn4c(=O)c3C=O)CC2)cc1,4.61 µM (active),25.2
CCOc1ccc(NS(=O)(=O)c2ccc(C(=O)N3CCCC(C)C3)cc2)cc1 (centres undefined),inactive,20.5
CC[C@@H](C)[C@@H](C(=O)N1CCN(C(=O)OC(C)(C)C)CC1)n1cc(CCCN=C(NC(=O)OC(C)(C)C)NC(=O)OC(C)(C)C)nn1,inactive,-5.51
CC(C)c1ccc(/C=N/NC(=O)C2CCCC2)cc1,3.26 µM (active),-28.7
CCCN(CC(=O)Nc1ccccc1C)C(=O)c1ccc(N2CCCCC2)c([N+](=O)[O-])c1,inactive,-25
CCOCCCNC(=O)CN1C(=O)c2cccc3cccc1c23,inactive,-5.29
